# Values joined by “and” are separate entries in the source; they are usually repeats but may differ in a detail not shown here. Equal entries are not always repeated. Out of some 5,500 compounds screened, about 2,000 (36%) were called active. Not shown: some 18% with an inconclusive outcome. This is one part of the list. Values without a mark were called inactive. Cut-off read from the data, not from the text of the source: active = normalized growth mostly below about 0.91 (no sharp cut-off); inconclusive = no clear call, values can overlap the other calls; inactive = mostly above about 0.92.
# Assay: chemical genetic growth profiling, strain panel (AID 1159580);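 note: tested at 20 µM; growth read once vehicle control cultures reached saturation at 30 °C; 1 = growth at the plate median or of vehicle wells; lower values mean less growth of the strain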
# Details: S. cerevisiae deletion strains, growth OD
smiles,measurement,setting,value
CN(C)CCOC(=O)COc1ccc(Cl)cc1,normalized growth,"locus YAL013W, strain DEP1, hits give low values",1.02
same,normalized growth,"locus YAL021C, strain ccr4, hits give low values",0.955
same,normalized growth,"locus YAL026C, strain drs2, hits give low values",0.968
same,normalized growth,"locus YAL030W, strain snc1, hits give low values",0.973
same,normalized growth,"locus YAL040C, strain CLN3, hits give low values",1.06
same,normalized growth,"locus YBL061C, strain skt5, hits give low values",0.966
same,normalized growth,"locus YBR009C, strain hhf1, hits give low values",0.984
same,normalized growth,"locus YBR021W, strain FUR4, hits give low values",0.95
same,normalized growth,"locus YBR023C, strain chs3, hits give low values",0.965
same,normalized growth,"locus YBR171W, strain sec66, hits give low values",0.969
same,normalized growth,"locus YBR229C, strain ROT2, hits give low values",1.01
same,normalized growth,"locus YBR231C, strain swc5, hits give low values",0.96
same,normalized growth,"locus YBR279W, strain paf1, hits give low values",0.987
same,normalized growth,"locus YCL011C, strain gbp2, hits give low values",0.957
same,normalized growth,"locus YCL016C, strain dcc1, hits give low values",0.969
same,normalized growth,"locus YCL029C, strain bik1, hits give low values",1.04
same,normalized growth,"locus YCL061C, strain MRC1, hits give low values",0.969
same,normalized growth,"locus YCL069W, strain vba3, hits give low values",0.974
same,normalized growth,"locus YCR088W, strain abp1, hits give low values",0.956
same,normalized growth,"locus YDL005C, strain med2, hits give low values",0.972
same,normalized growth,"locus YDL035C, strain GPR1, hits give low values",1.05
same,normalized growth,"locus YDL040C, strain nat1, hits give low values",0.973
same,normalized growth,"locus YDL074C, strain BRE1, hits give low values",1.05
same,normalized growth,"locus YDL101C, strain DUN1, hits give low values",1.02
same,normalized growth,"locus YDL134C, strain PPH21, hits give low values",1.01
same,normalized growth,"locus YDL185W, strain tfp1, hits give low values",1.03
same,normalized growth,"locus YDL192W, strain arf1, hits give low values",1.04
same,normalized growth,"locus YDR001C, strain nth1, hits give low values",0.965
same,normalized growth,"locus YDR069C, strain doa4, hits give low values",0.953
same,normalized growth,"locus YDR101C, strain arx1, hits give low values",1.03
same,normalized growth,"locus YDR137W, strain rgp1, hits give low values",1.21 [resistant] (active)
same,normalized growth,"locus YDR150W, strain NUM1, hits give low values",1.03
same,normalized growth,"locus YDR159W, strain sac3, hits give low values",0.944
same,normalized growth,"locus YDR162C, strain NBP2, hits give low values",1.03
same,normalized growth,"locus YDR195W, strain ref2",1.02
same,normalized growth,"locus YDR297W, strain sur2, hits give low values",0.963
same,normalized growth,"locus YDR318W, strain mcm21, hits give low values",1.06
same,normalized growth,"locus YDR334W, strain swr1, hits give low values",0.933
same,normalized growth,"locus YDR335W, strain msn5, hits give low values",0.969
same,normalized growth,"locus YDR388W, hits give low values",1.03
same,normalized growth,"locus YDR392W, strain spt3, hits give low values",0.974
same,normalized growth,"locus YDR502C, strain sam2, hits give low values",1.09 [resistant] (active)
same,normalized growth,"locus YEL003W, strain gim4, hits give low values",0.957
same,normalized growth,"locus YEL037C, strain rad23, hits give low values",0.969
same,normalized growth,"locus YEL061C, strain CIN8 (second series), hits give low values",0.972
same,normalized growth,"locus YEL061C, strain CIN8, hits give low values",1.02
same,normalized growth,"locus YER002W, strain NOP16, hits give low values",0.971
same,normalized growth,"locus YER015W, strain faa2, hits give low values",0.972
same,normalized growth,"locus YER016W, strain bim1, hits give low values",0.968
same,normalized growth,"locus YER110C, hits give low values",1.05
same,normalized growth,"locus YER111C, strain swi4, hits give low values",0.98
same,normalized growth,"locus YER155C, strain BEM2 (second series), hits give low values",0.962
same,normalized growth,"locus YER155C, strain BEM2, hits give low values",1.01
same,normalized growth,"locus YER167W, strain BCK2, hits give low values",1.01
same,normalized growth,"locus YFR010W, strain ubp6, hits give low values",0.965
same,normalized growth,"locus YGL078C, strain dbp3, hits give low values",1.04
same,normalized growth,"locus YGL086W, strain mad1, hits give low values",1.06
same,normalized growth,"locus YGL167C, strain pmr1, hits give low values",0.968
same,normalized growth,"locus YGL173C, strain kem1, hits give low values",0.975
same,normalized growth,"locus YGL227W, strain vid30, hits give low values",0.965
same,normalized growth,"locus YGL240W, strain doc1, hits give low values",0.967
same,normalized growth,"locus YGL248W, strain PDE1, hits give low values",1.01
same,normalized growth,"locus YGL253W, strain hxk2, hits give low values",0.968
same,normalized growth,"locus YGR078C, strain PAC10, hits give low values",1.05
same,normalized growth,"locus YGR135W, strain pre9, hits give low values",1.03
same,normalized growth,"locus YGR229C, strain SMI1, hits give low values",1.06
same,normalized growth,"locus YGR252W, strain gcn5, hits give low values",1.01
same,normalized growth,"locus YHR013C, strain ard1, hits give low values",0.983
same,normalized growth,"locus YHR027C, strain rpn1, hits give low values",0.96
same,normalized growth,"locus YHR030C, strain SLT2, hits give low values",1.02 and 1.08
same,normalized growth,"locus YHR079C, strain IRE1 (second series), hits give low values",1.03
same,normalized growth,"locus YHR079C, strain IRE1, hits give low values",1.11
same,normalized growth,"locus YHR094C, strain hxt1, hits give low values",1.02
same,normalized growth,"locus YHR129C, strain ARP1, hits give low values",1.02
same,normalized growth,"locus YHR142W, strain chs7, hits give low values",0.962
same,normalized growth,"locus YHR200W, strain rpn10, hits give low values",1.06
same,normalized growth,"locus YIL066C, strain RNR3, hits give low values",1.04
same,normalized growth,"locus YIL073C, strain SPO22, hits give low values",1.08
same,normalized growth,"locus YIL125W, strain kgd1, hits give low values",1.01
same,normalized growth,"locus YIR030C, strain dcg1, hits give low values",1.03
same,normalized growth,"locus YJL092W, strain hpr5, hits give low values",0.943
same,normalized growth,"locus YJL095W, strain BCK1 (second series), hits give low values",0.965
same,normalized growth,"locus YJL095W, strain BCK1, hits give low values",1.05 and 1.09
same,normalized growth,"locus YJL115W, strain asf1, hits give low values",0.947
same,normalized growth,"locus YJL129C, strain trk1, hits give low values",1
same,normalized growth,"locus YJL134W, strain LCB3, hits give low values",1.01
same,normalized growth,"locus YJL154C, strain vps35, hits give low values",0.971
same,normalized growth,"locus YJL164C, strain tpk1, hits give low values",0.97
same,normalized growth,"locus YJL166W, strain qcr8, hits give low values",0.981
same,normalized growth,"locus YJL168C, strain set2, hits give low values",1.02
same,normalized growth,"locus YJL187C, strain SWE1 (second series), hits give low values",1.04
same,normalized growth,"locus YJL187C, strain SWE1, hits give low values",0.981
same,normalized growth,"locus YJR043C, strain POL32, hits give low values",1.09
same,normalized growth,"locus YJR066W, strain TOR1, hits give low values",0.974
same,normalized growth,"locus YJR075W, strain HOC1, hits give low values",0.98

# Source: PubChem BioAssay AID1159580 (chemical genetic matrix, 2015)
